In PubChem BioAssay (NCATS):
Results filed as inconclusive are left out. Entries that show only a call come without a potency. Active and inactive are the calls of the source. Calls follow the shape of the full dose curve.

Test: Validation screen for inhibitors of Lassa infection (AID 463096)
Conditions: Lassa virus infection, cell-based; series mostly up to 46.1 µM

## CCCCNc1c(C(=O)OCC)c(C)nc2c1cnn2CC
  Potency: inactive

## CN(C)C(=O)Oc1cccc([N+](C)(C)C)c1
  Potency: inactive

## CCc1cccc2c3c([nH]c12)C(CC)(CC(=O)O)OCC3 (centres undefined)
  Potency: inactive

## NS(=O)(=O)c1cc2c(cc1Cl)NC(C1CC3C=CC1C3)NS2(=O)=O (centres undefined)
  Potency: inactive

## CC1=C(CC(=O)O)c2cc(F)ccc2/C1=C\c1ccc(S(C)=O)cc1 (centres undefined)
  Potency: inactive

## C#CCN(C)Cc1ccccc1
  Potency: inactive

## CCOC(=O)C1=C[C@]2(CC)CCCN3CCc4c(n1c1ccccc41)[C@@H]32
  Potency: inactive

## O=C(CCCN1CCC(O)(c2cccc(C(F)(F)F)c2)CC1)c1ccc(F)cc1
  Potency: inactive

## CCOC(=O)C(C)(C)Oc1ccc(Cl)cc1
  Potency: inactive

## CNCCC(Oc1ccccc1OC)c1ccccc1 (centres undefined)
  Potency: inactive

## CN1CCC(=C2c3ccccc3CC(=O)c3sccc32)CC1
  Potency: inactive

## COc1cc(C(=O)OCCCN2CCCN(CCCOC(=O)c3cc(OC)c(OC)c(OC)c3)CC2)cc(OC)c1OC
  Potency: inactive

## Nc1ccn([C@H]2CC[C@@H](CO)O2)c(=O)n1
  Potency: inactive

## CCCCCN(CCCCC)C(=O)C(CCC(=O)O)NC(=O)c1ccc(Cl)c(Cl)c1 (centres undefined)
  Potency: inactive

## CC1=C(CC(=O)O)c2cc(F)ccc2/C1=C\c1ccc(S(C)(=O)=O)cc1
  Potency: inactive

## Cn1cnc2c1c(=O)[nH]c(=O)n2C
  Potency: inactive

## COc1ccccc1N1CCN(CCCNc2cc(=O)n(C)c(=O)n2C)CC1
  Potency: inactive

## NC(N)=N/N=C/c1c(Cl)cccc1Cl
  Potency: inactive

## OC(CN1CCC(Cc2ccc(F)cc2)CC1)c1ccc(Cl)cc1 (centres undefined)
  Potency: inactive

## CCCCNc1ccc(C(=O)OCCN(C)C)cc1
  Potency: inactive

## C[C@]12C=CC(=O)C=C1CC[C@H]1[C@@H]3C[C@@H](O)[C@](O)(C(=O)CO)[C@@]3(C)C[C@H](O)[C@@]12F
  Potency: inactive

## CC(C)NCC(O)COc1ccc(COCCOC(C)C)cc1 (centres undefined)
  Potency: inactive

## NC(N)=NCCC[C@H](N)C(=O)O
  Potency: inactive

## N[C@@H](Cc1c[nH]c2ccc(O)cc12)C(=O)O
  Potency: inactive

## COc1ccc(CN(CCN(C)C)c2ccccn2)cc1
  Potency: inactive

## CCCCNc1cc(C(=O)O)cc(S(N)(=O)=O)c1Oc1ccccc1
  Potency: inactive

## O=C(CCNNC(=O)c1ccncc1)NCc1ccccc1
  Potency: inactive

## CCN(CC)CCOCCOC(=O)C1(c2ccccc2)CCCC1
  Potency: inactive

## CN(C)CCOC(c1ccccc1)c1ccccc1
  Potency: inactive

## Cn1c(=O)c2c(ncn2C)n(C)c1=O
  Potency: inactive

## C(=C\c1ccccc1)/CN1CCN(C(c2ccccc2)c2ccccc2)CC1
  Potency: inactive

## CN(C)C/C=C(/c1ccc(Br)cc1)c1cccnc1
  Potency: inactive

## CCNC(=O)N1CCN(CCCC(c2ccc(F)cc2)c2ccc(F)cc2)CC1
  Potency: inactive

## O=C1N(c2ccccc2)c2ccccc2C1(Cc1ccncc1)Cc1ccncc1
  Potency: inactive
